# This is part of a sample that, as a whole, favours compounds with a hit. Of some 83,000 tested, about 20% had one in any assay.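 Plates (96-well) were seeded with cells, treated with compound at one concentration, and incubated for 48 hours before percent growth was determined.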 Values without a mark were called inactive. Activity calls are given as the source filed them. How the source made its calls: active means growth percent below 10; inactive means the rest.
# Key:
# Assay in all cases: NCI-60 one-dose screen, 48 h (100 = growth as untreated, 0 = no growth, -100 = all killed)
# NCI-H226 lung = conditions: 10 µM
# NCI-H322M lung = conditions: 10 µM unless noted
# NCI-H460 lung = conditions: 10 µM unless noted
# NCI-H522 lung = conditions: 10 µM
# A549/ATCC NSCLC = conditions: 10 µM unless noted
# 786-0 renal = conditions: 10 µM unless noted
# COLO 205 colon = conditions: 10 µM unless noted
# HOP-62 NSCLC = conditions: 10 µM unless noted
# HOP-92 NSCLC = conditions: 10 µM unless noted
SMILES,growth (NCI-H226 lung),growth (NCI-H322M lung),growth (NCI-H460 lung),growth (NCI-H522 lung),growth (A549/ATCC NSCLC),growth (786-0 renal),growth (COLO 205 colon),growth (HOP-62 NSCLC),growth (HOP-92 NSCLC)
NC(=O)c1cc(Cl)ccc1NC(=O)COc1ccccc1,90.5%,46.7%,29.6%,44.2%,52.8%,60.1%,25.4%,–,–
C=CC[P+](c1ccccc1)(c1ccccc1)c1ccccc1,74.1%,–,53.5%,15.1%,69.6%,84.5%,32.8%,81.7%,25.4%
ONc1nc(NO)c2[nH]cnc2n1,82.8%,–,86.7%,97%,101%,86.9%,112%,83.9%,80.8%
COc1ccc(-n2ncc3c4nc(OC)c(S(=O)(=O)c5ccccc5)cc4ccc32)cc1,45.3%,–,78.9%,61.3%,71.3%,47.2%,96.6%,47.5%,26.7%
COc1c(Cl)ccc2c(-c3nc4cc(Cl)c(F)cc4s3)cc(=O)oc12,94.8%,106%,99.2%,-78.2% (active),78%,-43.3% (active),124%,–,–
CCCCC(=O)N/N=C/c1cc(I)cc(I)c1O,73.3%,–,28.1%,60.5%,46.6%,56.9%,57%,42.5%,48.7%
O=C1C2CC3C(CC2C(=O)[N]1[Sn]([c]1ccccc1)([c]1ccccc1)[c]1ccccc1)C1(Cl)C(Cl)=C(Cl)C3(Cl)C1(Cl)Cl (stereo not given),-43.5% (active),–,-81.6% (active),-94.2% (active),-97.2% (active),-86.2% (active),-86.7% (active),-92.1% (active),-96.1% (active)
CC1(C)N=C(N)N=C(N)N1c1cccc(OCCOc2cccc([N+](=O)[O-])c2)c1,98.2%,–,19%,7.73% (active),20.4%,81.7%,35%,93%,86.4%
COC1(OC)C2(Cl)C=C(c3ccccc3)C1(Cl)C(Cl)=C2Cl (stereo not given),102%,–,113%,80.9%,99.8%,103%,108%,93.9%,77.7%
COc1ccc(C(=O)C2=CC(=O)C(=O)C2)cc1OC,103%,–,103%,86.6%,106%,101%,112%,94.1%,95.9%
COc1ccc(-c2nn(-c3ccc(NC(=O)c4ccc(Cl)c(Cl)c4)cc3)cc2-c2ccncc2)cc1Cl,75.8%,69.1%,20.6%,54.3%,42.7%,-33% (active),-27.2% (active),–,37.1%
CCCCC(CCCC)(S(=O)(=O)CC)S(=O)(=O)CC,95.2%,–,104%,87.3%,94.3%,98.6%,103%,92.5%,87.6%
FC(F)(F)c1cc(CNc2ncc(Br)c(Cl)n2)cc(C(F)(F)F)c1,90.3%,–,107%,74.2%,101%,90.4%,98.4%,90.2%,84.3%
CCN(C(=O)c1ccc2c3c(cccc13)C=C2)c1ccccc1,93.3%,–,111%,79.1%,80.2%,91.1%,119%,99.8%,86.5%
C=C(C)CCCC(C)CC#N (stereo not given),99.4%,–,107%,90.3%,99.9%,97.3%,106%,90.7%,95.1%
O=C(Nc1ccc(Cl)c(Cl)c1)OCn1ncc2ccc([N+](=O)[O-])cc21,81.3%,–,99.8%,49.4%,82.8%,83.3%,93.2%,71.6%,62.6%
O=C1CC2c3cc(-c4cc5ccccc5o4)ccc3CCN2C(=O)N1c1ccccc1 (stereo not given),93.5%,–,87.6%,69.9%,80%,92.8%,96.2%,82.9%,47.2%

SMILES,growth (NCI-H226 lung),growth (NCI-H322M lung),growth (NCI-H460 lung),growth (NCI-H522 lung),growth (A549/ATCC NSCLC),growth (786-0 renal),growth (COLO 205 colon),growth (HOP-62 NSCLC),growth (HOP-92 NSCLC)
Cc1nc2cc(Nc3nc(N4CCOCC4)nc(N4CCN(C)CC4)n3)ccc2n1Cc1ccccc1,71.3%,–,107%,92.6%,102%,97.5%,111%,95%,82.9%
CCCCCCCCCCCCSC1=CC(=O)C=CC1=O,91.5%,–,105%,-81.2% (active),92.3%,98.7%,107%,82.2%,24.3%
Cc1nc2cc(Nc3nc(Nc4ccc(F)cc4)nc(-c4cccs4)n3)ccc2n1Cc1ccccc1,65%,–,39.6%,53.5%,43.1%,37.5%,56.8%,92.3%,22%
Cc1nc2cc(Nc3nc(Nc4ccc(F)cc4)nc(-c4ccc(Cl)cc4)n3)ccc2n1Cc1ccccc1,86.5%,94%,71.1%,82.8%,57.4%,91%,61.8%,–,35.1%
O=C1C(Br)=C(c2ccccc2)C(=O)C(Br)=C1c1ccccc1,95.1%,–,99.5%,-61% (active),87.6%,95.7%,90.9%,111%,92.1%
Cn1c2c(cc(S(=O)(=O)c3ccccc3)c1=O)CCc1c-2cnn1-c1ccccc1Cl,117%,–,106%,-72.1% (active),86.7%,102%,113%,113%,90.8%
O=C(Nc1ccc(Cl)c(Cl)c1)NC(CO)(CO)CO,97.5%,–,103%,88.7%,97.4%,92.3%,106%,88.1%,79.9%
CN1CCN(CCCn2c3c(sc4ncccc43)c(=O)n3nnc(-c4ccccc4)c23)CC1,96.2%,–,-70.7% (active),-73.5% (active),-74.7% (active),95.4%,63.6%,-75.8% (active),59.6%
COc1ncc(F)c(OC)n1,101%,–,108%,97.5%,99.8%,102%,110%,94.3%,87%
O/N=C/c1cccs1,107%,–,108%,106%,98%,102%,119%,94.3%,94%
Brc1ccc(SCN(CSc2ccc(Br)cc2)Cc2ccccc2)cc1,76.6%,–,63.1%,73%,45.8%,60.8%,108%,120%,59.7%
OB(O)c1ccccc1,105%,111%,110%,103%,98.5%,103%,116%,–,112%
Cc1cc(C)c(S(=O)O)c(C)c1,99%,124%,–,–,109%,112%,126%,–,93.1%
Cc1ccc(-c2c3c(N)c4c(nc3nc3c2c(C)nn3-c2ccccc2)CCCC4)cc1,91.8%,–,101%,91.6%,93.3%,91.6%,92.3%,106%,81.6%
Brc1ccc(Br)nn1,-26.8% (active),-97.4% (active),-21.9% (active),-33.2% (active),5.91% (active),-81% (active),-92.5% (active),–,-64.7% (active)
COc1nc2c(cc1S(=O)(=O)c1ccccc1)CCc1c-2cnn1-c1cccc(Cl)c1,80.3%,–,80.6%,75.6%,66.2%,72.8%,103%,90.7%,46.6%

# Source: PubChem BioAssay (NCI)
